# Source: PubChem BioAssay
# EP2 mod: EP2 receptor modulators, cAMP readout, primary screen, cell-based, HTRF cAMP, PGE2 stimulation; Prostaglandin E2 receptor EP2 subtype (Homo sapiens), P43116; EP2-expressing cells, cAMP HTRF FRET, PGE2 co-stimulation; induction, % at 25 µM; actives 0.83% (n = 260,000);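 active = compounds whose cAMP rise, as percent of the full-agonist control response, exceeds 60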;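 note: rat C6 glioma line stably carrying human EP2 under a CMV promoter; the protocol text gives 20 µM as final concentration; 100% = response of wells given 1 µM PGE2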
# PGE2 EP2 inh: human EP2 receptor antagonists, primary screen, TR-FRET cAMP, C6 glioma cells; C6 glioma cells expressing human EP2; cells stimulated with saturating PGE2; inhibition, % at 25 µM; Prostaglandin E2 receptor EP2 subtype (Homo sapiens), P43116; AID 1422, 2008; actives 0.52% (n = 260,000);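 active = percent inhibition above 40 after rounding to a whole number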;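 note: rat C6 glioma host cells with rolipram phosphodiesterase inhibitor present; the protocol text gives 20 µM as final concentration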
# S1P4 ag: S1P4 receptor agonists, primary screen, cell-based; activation, % at 4.98 µM; S1P4-expressing cell line, agonist reporter assay; Sphingosine 1-phosphate receptor 4 (Homo sapiens), O95977; actives 0.35% (n = 220,000); in the data active = activation above about 11%;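 note: 0% = DMSO vehicle and 100% = reference agonist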
# Target sequence (O95977 whole entry, looked up): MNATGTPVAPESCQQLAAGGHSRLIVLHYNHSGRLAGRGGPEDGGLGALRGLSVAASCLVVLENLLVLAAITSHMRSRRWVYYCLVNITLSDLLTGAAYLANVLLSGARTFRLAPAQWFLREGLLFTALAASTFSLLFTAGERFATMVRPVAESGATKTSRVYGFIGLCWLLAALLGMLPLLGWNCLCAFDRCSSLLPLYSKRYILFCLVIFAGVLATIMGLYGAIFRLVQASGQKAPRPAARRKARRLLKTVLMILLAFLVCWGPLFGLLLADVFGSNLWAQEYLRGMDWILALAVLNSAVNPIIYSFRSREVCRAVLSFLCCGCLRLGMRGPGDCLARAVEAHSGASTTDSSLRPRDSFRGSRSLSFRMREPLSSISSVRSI
# S1P3 antagonist: S1P3 receptor antagonists, primary screen, cell-based; Sphingosine 1-phosphate receptor 3 (Homo sapiens), Q99500; CHO S1P3 NFAT-BLA reporter, FRET fluorescence, antagonist mode; inhibition, % at 4.98 µM; actives 0.27% (n = 170,000); AID 485, 2006;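 active = inhibition above the plate cutoff, the mean inhibition of test wells on that plate plus 3 SD, cut at about 28% in these data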;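 note: cells challenged with S1P at its EC80 of 0.8 µM; blue over green emission ratio from cleaved BLA substrate after 4 h stimulation; 0% = S1P-stimulated wells and 100% = unstimulated DMSO-only wells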
# INS promoter inh: inhibitors of insulin promoter-driven GFP, primary screen, imaging, TRM-6 cells (human fetal islet line), eGFP reporter, cell count. reporter expression induced with tamoxifen. inhibition, % at 2 µM. actives 0.9% (n = 130,000). AID 1273, 2008;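 active = inhibition above the mean plus 3 SD, with well images judged a real hit on visual review, cut at about 60% in these data, passing the limit was not always enough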
# S1P4 antagonist: S1P4 receptor antagonists, primary screen, cell-based; AID 1510, 2009; Sphingosine 1-phosphate receptor 4 (Homo sapiens), O95977; actives 0.26% (n = 220,000); S1P4-expressing cells, antagonist mode, reporter read-out; inhibition, % at 4.98 µM; in the data active = inhibition above about 29%;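 note: 0% = wells stimulated with agonist and 100% = vehicle wells without agonist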
# EP2 cAMP induct: cAMP induction in EP2, EP4, beta2-AR and parental cells, confirmation, counter-screen for EP2 modulator project, cell-based, five parallel assays, C6 glioma, HEK293. shares compounds with EP2 mod. cAMP HTRF induction; plus low (about EC15) PGE2 agonist. calls only at 20 µM (by protocol). actives 47% (n = 1,300). AID 1080, 2008;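 active = cAMP induction above 50% in the main assay while under 30% in all four parallel counter assays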;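 note: rat C6 glioma cells stably expressing human EP2 receptor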
# * marks the source's active call; other numbers are inactive results; i = inactive; · = no result shown; + = active, no number; ! = a repeat was not active. This is a sample that favours compounds with a hit; in the whole collection about 2.4% have one here.
SMILES,EP2 mod,PGE2 EP2 inh,S1P4 ag,S1P3 antagonist,INS promoter inh,S1P4 antagonist,EP2 cAMP induct
c1ccc(C2Nc3ccccc3Oc3ccccc32)cc1 (stereo unspecified),81.1*,27.5,2.6,·,9.5,-21.9,i
CN(C)c1ncc(S(=O)(=O)c2ccccc2)c(-c2ccccc2Cl)n1,65.6*,4.8,-1.2,·,·,-4.3,+
O=c1oc2ccc(Br)cc2cc1-c1nnc(-c2ccccc2O)o1,-17.8,6.5,·,·,·,·,·
Cc1cc2cc(CN(Cc3cccs3)Cc3nnnn3Cc3ccccc3)c(=O)[nH]c2cc1C,17.7,14.1,·,·,·,·,·
Cc1ccc(S(=O)(=O)c2c(C)nn(-c3ccccc3)c2OC(=O)c2ccco2)cc1,66.8*,11.0,1.3,-10.3,·,1.9,i
O=c1cc(N2CCCCC2)c(-c2ccccc2)nn1Cc1c(Cl)cccc1Cl,80.5*,2.3,1.1,·,-16.2,10.1,+
Cn1ccnc1C1(O)CCN(C(=O)c2ccc(F)cc2)CC1,-2.4,9.8,·,·,·,·,·
CC(C)C(c1nnnn1C1CCCC1)N1CCN(c2ccccc2)CC1 (stereo unspecified),-9.1,9.0,·,·,·,·,·
COc1ccc2c(c1)C(C)=CC(C)(C)N2S(=O)(=O)c1ccc(Br)cc1,68.8*,5.7,2.5,14.8,·,-3.6,+
c1ccc(Oc2nc3ccccc3n3cccc23)cc1,65.3*,4.5,-2.8,·,43.3,12.7,i
CCn1c(=O)oc2cc(S(=O)(=O)NCCc3c(C)noc3C)ccc21,-56.6,6.6,·,·,·,·,·
CC(=O)N(CC(=O)O)c1ccccc1,19.3,10.5,1.0,-8.6,-18.8,-6.8,·
COc1ccccc1-c1nnc(NC(=O)C(C)Sc2nncn2C)s1 (stereo unspecified),-2.0,3.4,1.6,0.2,-11.8,7.9,·
CCN1CCN(c2ccc(NC(=O)COc3ccccc3)cc2Cl)CC1,-94.2,9.7,·,·,·,·,·
O=c1cc(N2CCCCC2)c(-c2ccccc2)nn1Cc1ccc(F)cc1,88.3*,7.3,0.4,-7.3,-76.9,-3.2,+
COc1ccc2ccc(=O)oc2c1CC=C(C)C,66.8*!,9.3,0.2,-1.0,38.1,11.2,+
CCOC(=O)c1sc2nc(C)n(N)c(=O)c2c1C,14.3,8.3,1.4,-0.9,40.0,-11.9,·
C=CCOc1nc(-c2ccncc2)nc2ccccc12,69.2*,9.1,-0.2,·,·,-11.5,+
CCOC(=O)CNc1ncnc2c1nnn2Cc1ccccc1,20.4,5.8,·,·,·,·,·
CCCCCc1ccc(-c2ccc(=O)[nH]n2)cc1,89.4*,·,-1.0,·,·,1.5,i
CCCCN1C(=O)/C(=C2\SC(N3CCCCC3)=NC2=O)c2ccccc21,65.3*,7.2,2.0,-10.8,-25.0,-5.1,+
CN(Cc1c(C(=O)N2CCc3ccccc3C2)nc2ccc(Cl)cn12)C(C1CC1)C1CC1,76.5*,17.6,0.2,-9.3,·,6.6,i
O=C(NCCOc1nc(N2CCCCC2)nc(N2CCCCC2)n1)Nc1ccccc1,56.9,6.6,0.9,-16.0,·,-15.6,·
COc1ccc(C2=NN(C(=O)c3cccs3)C(c3ccccc3O)C2)cc1 (stereo unspecified),71.0*,6.7,-1.1,12.2,21.4,12.5,+
COc1cc(C(=O)Oc2cccc(C=O)c2)cc(OC)c1OC,12.2,18.1,-1.2,·,-26.7,10.2,·
SMILES,EP2 mod,PGE2 EP2 inh,S1P4 ag,S1P3 antagonist,INS promoter inh,S1P4 antagonist,EP2 cAMP induct
O=[N+]([O-])c1ccc(Cl)c2c1C1C=CCC1C(c1ccccn1)N2 (stereo unspecified),75.0*,10.9,-1.3,-3.9,·,-2.8,+
CC(C)(C)C(=O)CSc1nnc(-c2ccccc2)o1,-24.5,11.6,·,·,·,·,·
COc1ccc(OC)c(CC(=O)NCC2CCN(c3nc(C)cc(C)n3)CC2)c1,-29.4,6.5,·,·,·,·,·
c1ccc(Nc2nc(N3CCNCC3)nc(N3CCOCC3)n2)cc1,67.3*,3.6,-0.2,·,-18.8,-8.1,i
Cc1ccc(NC(=O)N2CCN(c3ncccc3C(F)(F)F)CC2)cc1,-25.4,12.3,0.8,7.0,·,15.1,·
COc1ccc(CCN2C(=O)C(O)=C(C(C)=O)C2c2ccc(C(C)(C)C)cc2)cc1OC (stereo unspecified),-3.9,15.6,·,·,·,·,·
O=C(O)c1cc(C(=O)O)cc(N2C(=O)c3ccccc3C2=O)c1,86.9*,7.7,·,·,·,·,+
CCc1ccc2nc3c(c(C(=O)O)c2c1)CCC3,20.6,0.9,1.0,11.1,54.5,-1.9,·
Cc1cc(/C=N/n2cnnc2)c(C)n1-c1ccc(Cl)cc1Cl,15.8,0.6,-3.0,37.1,-462.5,-50.3,·
CCOC(=O)N1CCC(=C2c3ccc(Cl)cc3CCc3cccnc32)CC1,52.8,9.8,0.5,12.8,38.1,2.8,i
CCCCC[C@H](O)/C=C/[C@H]1[C@H](O)CC(=O)[C@@H]1CCCCCCC(=O)O,·,13.2,·,·,·,·,·
COc1cccc(C(=O)Nc2cccc(C(=O)N3CCOCC3)c2)c1,-1.2,2.6,-2.0,-24.4,65.7,-9.3,·
CCOc1ccc(C2=C/C(=C/c3ccccn3)C(=O)O2)cc1,31.6,13.3,·,·,·,·,·
Cc1ccc(Cn2c(SCC(=O)NC(C)(C)C)nc3c2c(=O)n(C)c(=O)n3C)cc1,7.6,16.1,·,·,·,·,·
O=C(Nc1nc(-c2cccs2)c(-c2ccccc2)s1)c1ccco1,73.2*,4.7,-0.1,-7.5,·,-14.4,+
Cc1nn(C)cc1S(=O)(=O)NCCN1CCC(c2ccccc2)C1 (stereo unspecified),-61.0,4.3,·,·,·,·,·
CC(=O)OC1CC[C@@]2(C)C(CCC3C2CC(=O)[C@@]2(C)C3CC3CC(C)=CC(=O)C32)C1 (stereo partly specified),54.4,6.2,-0.9,-2.1,·,-1.9,·
O=C(O)CCC(=O)N1N=C(c2ccco2)CC1c1ccccc1Cl (stereo unspecified),5.9,20.8,·,·,·,·,·
O=C(CNC(=O)c1ccco1)NCCc1ccccc1,8.0,7.0,·,·,·,·,·
O=C(c1cc2sccc2n1Cc1ccc(F)cc1)N1CCCc2ccccc21,72.9*,11.8,-2.6,·,-27.8,15.5,+
COC(=O)c1sccc1NC(=O)c1cccc(OC)c1,67.5*,14.3,0.6,·,16.7,-18.1,i
